Screens: PubChem, The Scripps Research Institute Molecular Screening Center
ssDAF-12 act: S. stercoralis DAF-12 nuclear receptor activators, primary screen, cell-based, luminescence, HEK293, GRIP1 co-expression, lit1-tk-luc; Nuclear hormone receptor DAF-12 (Strongyloides stercoralis); HEK293 ssDAF-12/GRIP1 lit1-tk-luc reporter; % of 3 µM dafachronic acid response; activation, % at 6.8 µM; 1% of 370,000 active;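 active means activation above the mean over all tested compounds plus 3 SD, cut at about 0.9% in these data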
DAX1 inh-1: DAX1 (NR0B1) inhibitors on StAR promoter, primary screen, cell-based, luminescence, SF-1 (NR5A1), full-length DAX-1; inhibition, % at 6.8 µM; HEK293T StAR-luciferase reporter, SF-1/DAX-1 repression relief; AID 652010, 2013; 1.1% of 370,000 active;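 active means inhibition above the mean over all tested compounds plus 3 SD, cut at about 3.6% in these data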;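 further: higher inhibition means more luminescence from relief of DAX-1 repression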
hcDAF12 agonist: H. contortus DAF-12 nuclear receptor activators, primary screen, cell-based, luminescence, HEK293, lit1-tk-luc reporter; HEK293 hcDAF-12 lit1-tk-luc reporter; 0% DMSO, 100% Δ7-dafachronic acid; activation, % at 6.8 µM; 1.4% of 370,000 active; AID 652067, 2013;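 active means activation above the mean of all tested compounds plus 3 SD, cut at about 5.5% in these data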
hgDAF12 agonist: H. glycines DAF-12 receptor agonists, primary screen, cell-based, luminescence, HEK293, GAL4 fusion, UAS-luciferase; HEK293 GAL4-hgDAF12 UAS-luciferase reporter, agonist luminescence; normalized to butyrate control; activation, % at 6.8 µM; 1.8% of 370,000 active; AID 687014, 2013;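 active means activation above a cutoff set at the mean of all screened compounds plus 3 SD, cut at about 10% in these data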
DAX1 inh-2: DAX1 (NR0B1) inhibitors, primary screen, cell-based, HEK293, Gal4-DAX1, luciferase luminescence. AID 504766, 2011. 0.99% of 340,000 active. HEK293 Gal4-DAX1 luciferase reporter. inhibition, % at 6.75 µM;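 active means inhibition above the mean over all tested compounds plus 3 SD, cut at about 4.2% in these data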;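 further: inhibition shows as a rise in luminescence from relieved DAX1 repression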
Target sequence (P51843 207-470 limits assumed): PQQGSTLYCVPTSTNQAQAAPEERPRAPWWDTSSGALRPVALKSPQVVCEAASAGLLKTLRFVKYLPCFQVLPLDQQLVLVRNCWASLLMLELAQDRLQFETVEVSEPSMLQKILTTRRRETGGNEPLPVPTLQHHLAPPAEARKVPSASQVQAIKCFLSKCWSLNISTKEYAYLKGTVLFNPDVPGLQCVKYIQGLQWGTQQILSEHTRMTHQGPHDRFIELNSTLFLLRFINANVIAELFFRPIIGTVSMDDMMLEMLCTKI
hgDAF12 ag: H. glycines DAF-12 receptor agonists, confirmation, cell-based, luminescence, HEK293, GAL4-LBD fusion. shares compounds with hgDAF12 agonist. 80% of 3,300 active. HEK293 GAL4-hgDAF12 luciferase reporter, agonist mode; percent of butyrate response. activation, % at 6.8 µM;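 active means mean activation over triplicate wells above the hit cutoff derived from the earlier primary screen, cut at about 11% in these data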
LXR ag 2: LXR agonists, Gal4 luciferase reporter, confirmation, counter-screen for hgDAF-12 agonist project, cell-based, luminescence, HEK293, H. glycines campaign; shares compounds with hgDAF12 agonist; 24 h; activation, % at 6.8 µM; 3,300 tested, under 10 active; AID 743051, 2013;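 active means mean activation of the triplicate above a set limit carried over from the primary screen, none filed active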
Numbers stand for hits; . = inactive; / = no result shown. The list is not random: actives were taken first. Their share in the collection is about 4.1%.

SMILES	ssDAF-12 act	DAX1 inh-1	hcDAF12 agonist	hgDAF12 agonist	DAX1 inh-2	hgDAF12 ag	LXR ag 2
COc1cccc2c1nc(C)c1cc(C)oc12	.	.	.	.	.	/	/
Cc1ccc(NNC(=O)c2cc(C)on2)c(C)c1	.	.	.	.	.	/	/
O=C(Nc1ccc(F)cc1F)C1CCN(c2ncccn2)CC1	.	.	.	.	/	/	/
C(=C\c1ccccc1)/C=N/Nc1nc2ccccc2[nH]1	.	.	.	15	.	17	.
COCCCN1CC23C=CC(O2)C(C(=O)O)C3C1=O (stereo not drawn)	.	.	.	.	.	/	/
CC1=Nc2ccccc2N=C(NC(=O)c2ccccc2)C1c1ccccc1 (stereo not drawn)	.	.	.	19.2	.	.	.
CC(C)(C)CCN1C[C@@H]2C(CNC(=O)c3cc(Cl)cc(Cl)c3)[C@@H]2C1 (stereo partly drawn)	.	/	.	.	/	/	/
CCS(=O)(=O)c1ccc(C=NNc2nc3ccccc3o2)cc1	.	.	.	21	.	15	.
Cc1cc(N2CCN(CCO)CC2)n2nc(C)nc2n1	.	.	.	.	/	/	/
CCOCCn1c(SCC(=O)OCc2ccccc2)nc2c1c(=O)[nH]c(=O)n2C	.	.	.	13	.	.	.
C=CCCC(=O)N[C@H]1CC[C@@]23CCCN2C(=O)CCC[C@H]3[C@H]1C	.	/	.	.	/	/	/
O=C(CCl)Nc1ccccc1C(=O)Nc1ccc2c(c1)OCO2	.	.	.	19.1	.	.	.
CC(C)=CC(=O)Nc1ccc(Br)cc1	.	.	.	15.6	.	15.3	.
CC(=O)CSc1ncnc2c1cnn2-c1ccccc1	.	.	.	17	.	17	.
Nc1c(-c2ccc(Cl)cc2)cnc2c(-c3ccccc3)cnn12	.	.	.	13.9	7.8	12.0	.
C[C@@H](C(=O)Nc1ccc2c(c1)OCCO2)n1nnc2ccccc2c1=O	.	.	.	13.5	.	13.7	.
COc1cc(/C=C2/C(=O)N(C)C(=S)N2C)ccc1OCc1cccc(F)c1	.	.	.	.	.	/	/
CC(C)CN1C(=O)[C@@]2(CC(=O)N(C)C2c2ccccc2)c2cc(-n3cc(CN(C)C)nn3)ccc21 (stereo partly drawn)	.	.	.	.	/	/	/
CSc1nnc(-c2ccc([N+](=O)[O-])cc2)o1	.	.	.	.	.	/	/
O=C(CSC1CC(=O)N(CCc2ccccc2)C1=O)Nc1cccc(Cl)c1 (stereo not drawn)	.	.	.	.	.	/	/
COC(=O)C1=C[C@@H]([C@@H](C)[C@H](OC)c2ccccc2Br)[C@@H]2OCCC[C@H]12	.	.	.	.	/	/	/
O=[N+]([O-])c1ccccc1C=Nn1c(-c2cc(-c3ccccc3)n[nH]2)n[nH]c1=S	.	.	.	.	/	/	/
O=C(Nc1ccc(N2CCCCC2)cc1)C(Cl)c1ccccc1 (stereo not drawn)	.	.	.	19	.	.	.
COc1ccc(S[C@]2(C(=O)NCc3ccccc3)CC(=O)N[C@@H]2c2ccc(OC)cc2)cc1	.	.	.	.	/	/	/
CCCn1c(=NC(=O)c2ccco2)c(C(=O)OCC)cc2c(=O)n3ccccc3nc21	.	.	.	13.4	.	.	.
SMILES	ssDAF-12 act	DAX1 inh-1	hcDAF12 agonist	hgDAF12 agonist	DAX1 inh-2	hgDAF12 ag	LXR ag 2
CSc1nc(N)nc(N(C)C)n1	.	.	.	.	.	/	/
CCOc1ccc(Cl)cc1-c1cc(C(=O)Nc2cc(OC)c(OC)c(OC)c2)[nH]n1	.	.	.	.	/	/	/
Cc1ccc(NC(=O)CSCc2ccc(F)cc2)cc1	.	.	.	14.4	.	.	.
O=C(Nc1ccccc1)c1cc(C2COCCN2C(=O)c2cccs2)on1 (stereo not drawn)	.	.	.	.	/	/	/
O=C(O)[C@H]1CCCN1C(=O)c1ccccc1N1C(=O)[C@@H]2Cc3c([nH]c4ccccc34)C(c3cccc(Cl)c3)N2C1=O (stereo partly drawn)	.	.	.	.	.	/	/
CCOc1ccc(-c2ccc(SCC(=O)Nc3nnc(C)s3)nn2)cc1	.	4.3	.	13.3	.	16.6	.
Cc1ccc2nc(-c3ccc(NC(=S)NCCC(C)C)cc3)sc2c1	.	.	.	14	.	15	.
O=C(CCC(=O)N1CCN(C2c3ccccc3-c3ccccc32)CC1)Nc1nnc(C(F)(F)F)s1	.	.	.	.	/	/	/
CC(=O)NC(=S)Nc1ccc(-c2nc3ccc(C)cc3s2)cc1	.	.	.	15	.	22	.
Oc1c(C=NCc2ccccc2)sc2ccccc12	.	.	.	15	12	16	.
COCc1nnc(NC(=O)CCc2ccc(OC)cc2)s1	.	.	.	.	.	/	/
N#Cc1c(N)nc(N)nc1Nc1ccc(Br)cc1	.	.	.	17	.	18	.
Cc1cc(NC(=O)CSc2nc(C(C)C)nc3ccccc23)no1	.	.	.	.	.	/	/
COc1cccc(-n2cc(-c3ccc(F)cc3)[nH]c2=S)c1	.	.	5.6	20	.	12	.
O=C(/C=C/c1ccccc1)N1CCC(c2ccccc2)C1 (stereo not drawn)	.	.	.	13.4	.	16.1	.
O=C(O)c1ccccc1C(=O)Nc1ccc(-c2csc(-c3ccccc3)n2)cc1	.	.	.	16	.	.	.
Cc1cccc(OCC(=O)N=Nc2c(O)[nH]c3ccc([N+](=O)[O-])cc23)c1	.	.	.	.	/	/	/
Cc1ccc2nc(-c3ccc(NC(=O)COC(=O)c4ccco4)cc3)sc2c1	.	4.1	.	21	.	19	.
Cc1ccc(Nc2nc(CSc3nnc(-c4ccccc4)n3C)cs2)cc1	.	.	.	14	.	12	.
Cc1cc(NC(=O)c2cc(C3CC3)on2)no1	.	.	.	15	.	.	.
N#Cc1ccccc1N1CCN(S(=O)(=O)c2ccc3c(c2)CCC(=O)N3)CC1	.	.	.	.	/	/	/
CC(C)C(=O)Nc1cccc(C(=O)Nc2nnc(C(C)C)s2)c1	.	.	.	.	.	/	/
CCc1ccc(NC(=O)N2CCC(c3ccccc3)C2)cc1 (stereo not drawn)	.	3.7	.	18.2	.	13.8	.
CCC(=O)Nc1ccc(NC(=O)c2ccco2)c(OC)c1	.	.	.	.	.	/	/
